Experimental data from PubChem BioAssay (NCI).
Where “and” joins values, the source holds several entries; their conditions need not be identical. Identical values can stand only once. Compounds without any hit were thinned out: in the full panel of roughly 83,000, 20% have a hit.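 Method: cells in 96-well plates; compound added at one concentration; 48 h incubation; percent growth measured; values under 10 scored active.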 A number with no mark means an inactive call. Calls of active or inactive are those of the source.

Legend:
Assay in all cases: NCI-60 one-dose screen, 48 h (100 = growth as untreated, 0 = no growth, -100 = all killed)
Settings in all cases: 10 µM unless noted
[1] = test system: NCI-H23 lung
[2] = test system: NCI-H226 lung
[3] = test system: NCI-H322M lung
[4] = test system: HOP-62 NSCLC
[5] = test system: NCI-H460 lung
[6] = test system: HOP-92 NSCLC
[7] = test system: NCI-H522 lung
[8] = test system: A549/ATCC NSCLC
[9] = test system: 786-0 renal
[10] = test system: COLO 205 colon

Compound | growth [1] | growth [2] | growth [3] | growth [4] | growth [5] | growth [6] | growth [7] | growth [8] | growth [9] | growth [10]
CO/N=C1\CC[C@]2(C)[C@H]3CC[C@]4(C)C(=O)CC[C@H]4[C@@H]3C[C@@H]3SC(N)=N[C@@]32C1 | 99.4% | 107% | 105% | 112% | 98.9% | 105% | 94.9% | 101% | 98% | 111%
CCCn1cc2c3c(cccc31)[C@H]1C[C@@H](C)CN(C)[C@@H]1C2 | 77% | 93.4% | 89.4% | 86.4% | 95.7% | 29.7% | 85.9% | 96% | 81.7% | 
O=C(NC1=NCC[Se]1)c1ccccc1O | 65.6% | 62.9% | 49.4% | 39% | 16.2% | 63.5% | 60.9% | 56.8% | 94.7% | 124%
O=C1CCCCC1CN1CCCCC1 (stereo not drawn) | 99.6% | 104% | 94.6% | 93% | 101% | 97.2% | 84.3% | 94.9% | 106% | 
c1ccc(CCN2CCCCC2)nc1 | 103% | 101% | 106% | 95.6% | 114% | 91.7% | 101% | 95.7% | 101% | 106%
Cc1ccc(P(=O)(O)O)cc1 | 108% | 99.2% | 111% | 120% | 108% | 120% | 101% | 102% | 103% | 126%
Cc1nc2ccccc2c(=O)n1-c1ccccc1F | 100% | 96.6% | 111% | 81.6% | 105% | 87.5% | 88.1% | 76.2% | 103% | 98.3%
O=c1[nH]c(=O)n(Cl)c(=O)n1Cl | 99.2% | 98.4% and 104% | 108% and 119% | 109% and 98.3% | 116% and 109% | 101% and 91.2% | 101% and 100% | 105% and 112% | 115% and 99.5% | 117% and 123%
O=[N+]([O-])c1cc(Cl)c(Cl)c([N+](=O)[O-])c1Cl | 85.6% | 81.4% | 123% | 119% | 99.7% | 74.9% | -86.7% (active) | 92.5% | 114% | -23.8% (active)
CCN(CC)CCn1c(=O)n(C)c2ccccc21 | 97.4% | 102% | 106% | 107% | 106% | 93.7% | 108% | 105% | 111% | 109%
C[C@@H]1C/C=C\C(=O)O[C@H](/C=C/C#C/C=C/C(C)(C)[C@@H](O)c2cccc(O)c2Br)[C@@H](C)/C=C/[C@H](C)C[C@H](OC(N)=O)C1 | 40.6% | 20.1% | 54.1% | 13.1% | 17.1% | 9.34% (active) | 16.7% | 28.5% | 37.2% | -26.1% (active)
Cc1cc[c-]cc1.Fc1c[c-]c(-c2ccccn2)c(F)c1.[Pt+2].c1ccc([PH+](c2ccccc2)c2ccccn2)cc1 | 70% | 58.1% | 83.6% | 90.6% | 61.5% | 56.3% | 64.4% | 41.8% | 63.5% | 32.9%
